# Assay results taken from PubChem BioAssay (NCI).
# This is part of a sample that, as a whole, favours compounds with a hit. Of some 79,000 tested, about 15% had one in any assay. Unmarked numbers belong to inactive results. Activity calls are given as the source filed them. Cut-off read from the data, not from the text of the source: active = growth inhibition above about 70%; inactive = the rest.
# Assays:
# [1] = NCI Yeast Anticancer Drug Screen. Data for the rad52 strain (AID 147);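 note: 0% = growth of vehicle-treated control cultures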; settings: S. cerevisiae rad52 mutant growth inhibition, hits give high values
# How it was run: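 DNA repair-defective yeast; compound exposure; growth scored against vehicle controls.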
# [2] = NCI Yeast Anticancer Drug Screen. Data for the wt1 strain (AID 149);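 note: 0% = growth of vehicle-treated wt1 cultures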; settings: S. cerevisiae wt1 strain (SPY 50644) growth inhibition, hits give high values
# How it was run: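 Vehicle-normalised growth inhibition; strain wt1; compound exposure.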
# [3] = NCI Yeast Anticancer Drug Screen. Data for the rad50EPP+ strain (AID 151);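 note: 0% = growth of vehicle-treated control cultures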; settings: S. cerevisiae rad50 mutant strain, hits give high values
# How it was run: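 rad50EPP+ yeast treated with test compounds. Readout: growth vs vehicle control.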
# [4] = NCI Yeast Anticancer Drug Screen. Data for the mgt1 strain (AID 153); settings: S. cerevisiae mgt1 mutant growth inhibition, hits give high values
# How it was run: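 Growth inhibition relative to vehicle controls was scored for the mgt1 yeast strain after compound exposure.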
# [5] = NCI Yeast Anticancer Drug Screen. Data for the rad50 strain (AID 155);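 note: 0% = growth of vehicle-only cultures of the same strain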; settings: S. cerevisiae rad50 strain growth inhibition, hits give high values
# How it was run: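 A DNA repair-deficient yeast mutant serves as the test organism; compound-induced growth inhibition is calculated against vehicle-treated cells.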
# [6] = NCI Yeast Anticancer Drug Screen. Data for the mec2-1 strain (AID 157); settings: S. cerevisiae mec2-1 strain, hits give high values
# How it was run: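 Growth inhibition is read against vehicle-treated controls after compound exposure of the mec2-1 yeast strain, which is defective in DNA damage repair or cell cycle control.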
# [7] = NCI Yeast Anticancer Drug Screen. Data for the sgs1 mgt1 strain (AID 161);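 note: 0% = growth of cultures given vehicle only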; settings: S. cerevisiae sgs1 mgt1 strain, hits give high values
# How it was run: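 Percent growth inhibition was derived by comparing compound-exposed mutant yeast with vehicle-exposed cultures. The strain carries alterations in DNA damage repair.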
# [8] = NCI Yeast Anticancer Drug Screen. Data for the CLN2oe strain (AID 163);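 note: 0% = growth of vehicle-only control cultures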; settings: S. cerevisiae CLN2oe strain, hits give high values
# How it was run: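 Compound-treated yeast; growth vs vehicle ctrl = % inhibition. Genetically altered strain (cell-cycle control).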
# [9] = NCI Yeast Anticancer Drug Screen. Data for the cln2 rad14 strain (AID 165);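 note: 0% = growth equal to vehicle treated cultures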; settings: S. cerevisiae cln2 rad14 strain, hits give high values
# How it was run: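 Growth inhibition, relative to vehicle-treated controls, is the read-out. The test organism is a yeast strain with defined genetic alterations, cln2 rad14.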
# [10] = NCI Yeast Anticancer Drug Screen. Data for the bub3 strain (AID 167); settings: S. cerevisiae bub3 mutant strain, hits give high values
# How it was run: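 Inhibition values come from growth of compound-treated mutant yeast normalised to vehicle-treated controls.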
# [11] = NCI Yeast Anticancer Drug Screen. Data for the wt2 strain (AID 169);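 note: 0% = growth of vehicle-treated yeast cultures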; settings: S. cerevisiae wt2 strain growth inhibition, hits give high values
# How it was run: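 Compound exposure of yeast; growth compared with vehicle controls; inhibition reported.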
# [12] = NCI Yeast Anticancer Drug Screen. Data for the mlh1 strain (AID 171);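 note: 0% = growth of vehicle-treated control cultures of the same strain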; settings: S. cerevisiae mlh1 strain growth inhibition, hits give high values
# How it was run: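 Compounds are applied to a genetically altered yeast strain, and its growth is compared with that of vehicle-treated cultures to give percent inhibition.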
# [13] = NCI Yeast Anticancer Drug Screen. Data for the sgs1 strain (AID 173);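 note: 0% = growth of vehicle-only control cultures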; settings: S. cerevisiae sgs1 mutant, hits give high values
# How it was run: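 Compounds applied to genetically altered yeast; growth compared with vehicle-treated cultures to give % inhibition.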
# [14] = NCI Yeast Anticancer Drug Screen. Data for the mlh1 rad18 strain (AID 175); settings: S. cerevisiae mlh1 rad18 strain growth inhibition, hits give high values
# How it was run: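 Cells of a genetically altered yeast strain, deficient in DNA damage repair, were treated with compound. Their growth was then compared with that of vehicle-treated cultures to give inhibition.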
# [15] = NCI Yeast Anticancer Drug Screen. Data for the rad18 strain (AID 177); settings: S. cerevisiae rad18 mutant growth inhibition, hits give high values
# How it was run: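 Compounds are applied to a repair-deficient yeast strain, and growth is compared with that of vehicle-treated cultures to give percent inhibition.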
# [16] = NCI Yeast Anticancer Drug Screen. Data for the rad14 strain (AID 159);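 note: 0% = growth of vehicle-treated control cultures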; settings: S. cerevisiae rad14 strain growth inhibition, hits give high values
# How it was run: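 Vehicle-treated cultures served as the baseline for growth inhibition of a DNA repair-mutant yeast strain exposed to each compound.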
# [17] = at 5.0 µM (retest, dose inferred, filed as 0.5)
# [18] = at 50.0 µM (retest, dose inferred, filed as 5.0)
smiles,measurement,setting,value
Cc1cccc(C)c1NC(=O)C(C#N)C1=C(Cl)C(=O)c2ccccc2C1=O (stereo unspecified),growth inhibition,[1]; at 1.2 µM,-43%
same,growth inhibition,[1]; at 3.7 µM,46%
same,growth inhibition,[1]; at 11.0 µM,93% (active)
same,growth inhibition,[1]; at 33.0 µM,95% (active)
same,growth inhibition,[1]; at 100.0 µM,94% (active)
same,growth inhibition,[2]; at 1.2 µM,-24%
same,growth inhibition,[2]; at 3.7 µM,24%
same,growth inhibition,[2]; at 11.0 µM,94% (active)
same,growth inhibition,[2]; at 33.0 µM,98% (active)
same,growth inhibition,[2]; at 100.0 µM,97% (active)
same,growth inhibition,[3]; at 1.2 µM,14%
same,growth inhibition,[3]; at 3.7 µM,67%
same,growth inhibition,[3]; at 11.0 µM,98% (active)
same,growth inhibition,[3]; at 33.0 µM,98% (active)
same,growth inhibition,[3]; at 100.0 µM,96% (active)
same,growth inhibition,[4]; at 1.2 µM,-4%
same,growth inhibition,[4]; at 3.7 µM,78% (active)
same,growth inhibition,[4]; at 11.0 µM,98% (active)
same,growth inhibition,[4]; at 33.0 µM,98% (active)
same,growth inhibition,[4]; at 100.0 µM,98% (active)
same,growth inhibition,[5]; at 1.2 µM,-11%
same,growth inhibition,[5]; at 3.7 µM,23%
same,growth inhibition,[5]; [17],95% (active)
same,growth inhibition,[5]; at 11.0 µM,97% (active)
same,growth inhibition,[5]; at 33.0 µM,97% (active)
same,growth inhibition,[5]; [18],96% (active)
same,growth inhibition,[5]; at 50.0 µM,91.2% (active)
same,growth inhibition,[5]; at 100.0 µM,96% (active)
same,growth inhibition,[6]; at 1.2 µM,-7%
same,growth inhibition,[6]; at 3.7 µM,62%
same,growth inhibition,[6]; [17],99% (active)
same,growth inhibition,[6]; at 11.0 µM,98% (active)
same,growth inhibition,[6]; at 33.0 µM,98% (active)
same,growth inhibition,[6]; [18],99% (active)
same,growth inhibition,[6]; at 50.0 µM,93.1% (active)
same,growth inhibition,[6]; at 100.0 µM,98% (active)
same,growth inhibition,[7]; [17],99% (active)
same,growth inhibition,[7]; [18],99% (active)
same,growth inhibition,[7]; at 50.0 µM,93.7% (active)
same,growth inhibition,[8]; at 1.2 µM,3%
same,growth inhibition,[8]; at 3.7 µM,16%
same,growth inhibition,[8]; at 11.0 µM,77% (active)
same,growth inhibition,[8]; at 33.0 µM,97% (active)
same,growth inhibition,[8]; at 100.0 µM,96% (active)
same,growth inhibition,[9]; [17],65%
same,growth inhibition,[9]; [18],98% (active)
same,growth inhibition,[9]; at 50.0 µM,92.8% (active)
same,growth inhibition,[10]; at 1.2 µM,6%
same,growth inhibition,[10]; at 3.7 µM,70% (active)
same,growth inhibition,[10]; [17],99% (active)
same,growth inhibition,[10]; at 11.0 µM,97% (active)
same,growth inhibition,[10]; at 33.0 µM,97% (active)
same,growth inhibition,[10]; [18],98% (active)
same,growth inhibition,[10]; at 50.0 µM,92.2% (active)
same,growth inhibition,[10]; at 100.0 µM,95% (active)
same,growth inhibition,[11]; at 1.2 µM,-22%
same,growth inhibition,[11]; at 3.7 µM,35%
same,growth inhibition,[11]; at 11.0 µM,98% (active)
same,growth inhibition,[11]; at 33.0 µM,98% (active)
same,growth inhibition,[11]; at 100.0 µM,98% (active)
same,growth inhibition,[12]; at 1.2 µM,-4%
same,growth inhibition,[12]; at 3.7 µM,78% (active)
same,growth inhibition,[12]; at 11.0 µM,98% (active)
same,growth inhibition,[12]; at 33.0 µM,98% (active)
same,growth inhibition,[12]; at 100.0 µM,98% (active)
same,growth inhibition,[13]; at 1.2 µM,8%
same,growth inhibition,[13]; at 3.7 µM,45%
same,growth inhibition,[13]; at 11.0 µM,97% (active)
same,growth inhibition,[13]; at 33.0 µM,98% (active)
same,growth inhibition,[13]; at 100.0 µM,97% (active)
same,growth inhibition,[14]; [17],98% (active)
same,growth inhibition,[14]; [18],98% (active)
same,growth inhibition,[14]; at 50.0 µM,91.7% (active)
same,growth inhibition,[15]; at 1.2 µM,-32%
same,growth inhibition,[15]; at 3.7 µM,-1%
same,growth inhibition,[15]; at 11.0 µM,92% (active)
same,growth inhibition,[15]; at 33.0 µM,97% (active)
same,growth inhibition,[15]; at 100.0 µM,96% (active)
CC(=O)/C=C/c1cc([N+](=O)[O-])ccc1O,growth inhibition,[1]; at 1.2 µM,-47%
same,growth inhibition,[1]; at 3.7 µM,-33%
same,growth inhibition,[1]; at 11.0 µM,-9%
same,growth inhibition,[1]; at 33.0 µM,79% (active)
same,growth inhibition,[1]; at 100.0 µM,97% (active)
same,growth inhibition,[2]; at 1.2 µM,-12%
same,growth inhibition,[2]; at 3.7 µM,-33%
same,growth inhibition,[2]; at 11.0 µM,-2%
same,growth inhibition,[2]; at 33.0 µM,66%
same,growth inhibition,[2]; at 100.0 µM,97% (active)
same,growth inhibition,[3]; at 1.2 µM,-27%
same,growth inhibition,[3]; at 3.7 µM,-4%
same,growth inhibition,[3]; at 11.0 µM,30%
same,growth inhibition,[3]; at 33.0 µM,78% (active)
same,growth inhibition,[3]; at 100.0 µM,95% (active)
same,growth inhibition,[4]; at 1.2 µM,-1%
same,growth inhibition,[4]; at 3.7 µM,2%
same,growth inhibition,[4]; at 11.0 µM,-2%
same,growth inhibition,[4]; at 33.0 µM,94% (active)
same,growth inhibition,[4]; at 100.0 µM,97% (active)
same,growth inhibition,[5]; at 1.2 µM,-22%
same,growth inhibition,[5]; at 3.7 µM,-20%
same,growth inhibition,[5]; [17],7%
same,growth inhibition,[5]; at 11.0 µM,-5%
same,growth inhibition,[5]; at 33.0 µM,83% (active)
same,growth inhibition,[5]; [18],85% (active)
same,growth inhibition,[5]; at 50.0 µM,86% (active)
same,growth inhibition,[5]; at 100.0 µM,97% (active)
same,growth inhibition,[6]; at 1.2 µM,-5%
same,growth inhibition,[6]; at 3.7 µM,-25%
same,growth inhibition,[6]; [17],0%
same,growth inhibition,[6]; at 11.0 µM,29%
same,growth inhibition,[6]; at 33.0 µM,96% (active)
same,growth inhibition,[6]; [18],89% (active)
same,growth inhibition,[6]; at 50.0 µM,90.5% (active)
same,growth inhibition,[6]; at 100.0 µM,99% (active)
same,growth inhibition,[16]; at 1.2 µM,-30%
same,growth inhibition,[16]; at 3.7 µM,-22%
same,growth inhibition,[16]; at 11.0 µM,9%
same,growth inhibition,[16]; at 33.0 µM,97% (active)
same,growth inhibition,[16]; at 100.0 µM,98% (active)
same,growth inhibition,[7]; [17],12%
same,growth inhibition,[7]; [18],87% (active)
same,growth inhibition,[7]; at 50.0 µM,88.9% (active)
same,growth inhibition,[9]; [17],36%
same,growth inhibition,[9]; [18],87% (active)
same,growth inhibition,[9]; at 50.0 µM,46.5%
same,growth inhibition,[10]; at 1.2 µM,-28%
same,growth inhibition,[10]; at 3.7 µM,-18%
same,growth inhibition,[10]; [17],21%
same,growth inhibition,[10]; at 11.0 µM,11%
same,growth inhibition,[10]; at 33.0 µM,95% (active)
same,growth inhibition,[10]; [18],92% (active)
same,growth inhibition,[10]; at 50.0 µM,49.7%
same,growth inhibition,[10]; at 100.0 µM,98% (active)
same,growth inhibition,[11]; at 1.2 µM,-31%
same,growth inhibition,[11]; at 3.7 µM,-32%
same,growth inhibition,[11]; at 11.0 µM,-23%
same,growth inhibition,[11]; at 33.0 µM,76% (active)
same,growth inhibition,[11]; at 100.0 µM,98% (active)
same,growth inhibition,[12]; at 1.2 µM,-6%
same,growth inhibition,[12]; at 3.7 µM,3%
same,growth inhibition,[12]; at 11.0 µM,33%
same,growth inhibition,[12]; at 33.0 µM,98% (active)
same,growth inhibition,[12]; at 100.0 µM,99% (active)
same,growth inhibition,[14]; [17],24%
same,growth inhibition,[14]; [18],97% (active)
same,growth inhibition,[14]; at 50.0 µM,85.1% (active)
same,growth inhibition,[15]; at 1.2 µM,-51%
same,growth inhibition,[15]; at 3.7 µM,-47%
same,growth inhibition,[15]; at 11.0 µM,-23%
same,growth inhibition,[15]; at 33.0 µM,74% (active)
same,growth inhibition,[15]; at 100.0 µM,97% (active)
